Among all 340,000 compounds or so, about 6,400 (1.9%) were called active. Roughly 4% stayed inconclusive and do not appear here. Many of the other results were omitted from the sample, so actives are more common in it than they were. Unmarked numbers belong to inactive results. Calls follow the shape of the dose curve; as a rule, active = well fitted falling curve with a large enough effect; inconclusive = small, poorly fitted or top-dose-only effect; inactive = no such curve, though single readings can be large or run the other way.
molecular target: ATP-dependent Clp protease proteolytic subunit (Bacillus subtilis (strain 168)) (UniProt P80244); assay: qHTS Assay for Activators of ClpP; also: the source files actives as falling curves though it sought activators and does not explain the sign; nearly all actives have a fitted effect of over 65% in size; conditions: purified B. subtilis ClpP, FRET peptide cleavage, 20 min; series mostly up to 57.5 µM; activity change, negative = active: at the top concentration
Sequence (P80244 whole entry, looked up): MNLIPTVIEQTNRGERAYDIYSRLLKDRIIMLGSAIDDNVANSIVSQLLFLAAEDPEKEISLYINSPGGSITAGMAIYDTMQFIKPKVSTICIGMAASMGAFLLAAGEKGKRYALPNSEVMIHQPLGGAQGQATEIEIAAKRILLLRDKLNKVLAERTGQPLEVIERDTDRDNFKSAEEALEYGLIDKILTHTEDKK
Outline: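 Buffer: 100 mM Tris/HCl pH8, 100 mM KCl, 0.05% low protease BSA, 2.5% glycerol, 0.01% Tween-20. ClpP 10 microg/mL final; 20 min RT; delta FRET normalized to ADEP and DMSO controls.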
Potency is read from the fitted curve at half-maximal effect.

First: CCc1c(-c2ccc(F)cc2)ncn1Cc1cccc(-c2ccccc2)c1
Second: COc1cccc(C(O)c2ncc(-c3ccc4ccccc4c3)[nH]2)c1 (stereo not given)
The “activity change, negative = active” value of the first is lower: -16.7% for the first, 5.1% for the second.

First: Cn1c(Nc2ccc(F)cc2)nc2cc(-c3ccsc3)sc2c1=O
Second: Cc1ccc(NC(=O)Nc2nnc(-c3ccncc3)s2)cc1
The “activity change, negative = active” value of the first is lower: -19.8% for the first, -17.4% for the second.

Compared with `O=C(O)C1=C/C(=C/C=[N+]2c3cc(O)c(O[C@H]4OC(CO)[C@@H](O)[C@@H](O)[C@@H]4O)cc3C[C@@H]2C(=O)[O-])C[C@H](C(=O)O)N1` (stereo not given in full), `O=C(OCc1ccccc1)N1CCC2CC1c1ccc(-c3ccc4c(c3)OCO4)cc12` (stereo not given) is lower in “activity change, negative = active” value: -1.44% for the first, -29.7% for the second.

First: Cc1cccc(-c2cnc(C(O)c3cc(C)cc(C)c3)[nH]2)c1 (stereo not given)
Second: Cc1cccc(CSc2nc3ccncc3n2Cc2ccc(C(=O)O)cc2)c1
The “activity change, negative = active” value of the first is higher: -1.64% for the first, -15.8% for the second.

Going from `O=C(NCCc1ccccc1)c1cnc2sc(N3CCCC3)nn2c1=O` to `O=C(O)c1ccccc1-c1ccccc1C(=O)NCCc1ccccc1`, the “activity change, negative = active” value falls from 23.7% to 0.88%.

Going from `CC1(C(=O)Nc2cccc3cccnc23)CCN1C(=O)CCC1CCCC1` (stereo not given) to `Cc1ccc(F)c(S(=O)(=O)NC(=O)C2(C)CCN2C(=O)CCc2cccs2)c1` (stereo not given), the “activity change, negative = active” value rises from -4.78% to -0.445%.

Going from `Cc1occc1C(=O)Nc1nnc(C2CCCCC2)s1` to `COc1ccc([C@H]2CC(=O)C[C@@H](CCn3cc(CC4CCCC4)nn3)O2)cc1`, the “activity change, negative = active” value falls from 1.56% to 0.945%.

Going from `CCCCOc1ccc(C(=O)NO)cc1` to `CCOc1ccccc1Nc1ccc(C(=O)O)cc1[N+](=O)[O-]`, the “activity change, negative = active” value falls from 1.01% to -0.992%.

Going from `CC1(C(=O)NS(=O)(=O)c2ccccc2Cl)CCN1C(=O)c1cccc(F)c1` (stereo not given) to `COc1cccc(NC(=O)CN(C)C(=O)c2cc(Cl)nc3ccccc23)c1`, the “activity change, negative = active” value falls from -2.25% to -5.28%.

Compared with `CCc1nc2c(OCCOc3ccccc3)cccn2c1N(C)C(=O)c1ccc(OC)cc1`, `COc1ccc(NC(=O)c2cc(-c3ccc(C)o3)nc3ccccc23)cc1` is lower in “activity change, negative = active” value: -0.66% for the first, -0.804% for the second.

Going from `CCOC(=O)c1cc(=O)c2ccc(OCc3ccccc3)cc2o1` to `CCOC(=O)c1c(-c2ccccc2)oc2ccc(OCC(N)=O)cc12`, the “activity change, negative = active” value rises from -0.5% to 4%.

Going from `CN1C[C@@H](CO)O[C@@H](n2cnc3c(N4CCN(CCO)CC4)ncnc32)C1` to `Cc1nn(CC(=O)NCC2CCCO2)c(=O)c2cc3ccccc3n12` (stereo not given), the “activity change, negative = active” value rises from -1.83% to 3.78%.

Compared with `Cc1ccc(CN(Cc2cccnc2)C(=S)Nc2cccc(Cl)c2C)cc1`, `Cc1ccc(CSc2nc3cccnc3n2Cc2ccc(C(=O)NC3CC3)cc2)cc1` is lower in “activity change, negative = active” value: -1.41% for the first, -21.3% for the second.

Compared with `COc1cccc(NC(=S)NCc2ccccn2)c1`, `CCOc1ccc(Cl)cc1-c1cc(C(=O)NCc2cccs2)[nH]n1` is lower in “activity change, negative = active” value: 1.22% for the first, 0.129% for the second.

First: CC1(C(=O)NCc2ccco2)Cc2c(-c3ccc4c(c3)OCO4)ccnc2O1 (stereo not given)
Second: Cc1nn(CC(=O)NCCc2ccccc2)c(=O)c2cc3occc3n12
The “activity change, negative = active” value of the first is higher: 4.97% for the first, -3.03% for the second.

Compared with `O=C(O)c1ccc(Cn2c(SCc3ccc(F)cc3)nc3ccncc32)cc1`, `C=CCn1c(SCc2ccc(C(=O)NCCO)cc2)nc2ccccc2c1=O` is higher in “activity change, negative = active” value: -6.24% for the first, -1.32% for the second.

First: CCCCNC(=O)C[C@@H]1C[C@@]2(C(=O)OCC)CCC=C2N(Cc2cccc3ccccc23)C1=O
Second: CCOC(=O)[C@]12CCC=C1N(Cc1cccc3ccccc13)C(=O)[C@H](CC(=O)NCc1cccc(C(F)(F)F)c1)C2
The “activity change, negative = active” value of the first is higher: 0.695% for the first, -21.3% for the second.

Compared with `O=C(c1ccccc1)N1CCN(c2cc(-c3ccccc3)nc3cc(-c4cccc(Cl)c4)nn23)CC1`, `CCOCCC(=O)Nc1ccc2c(c1)c(=O)n(C)n2-c1ccc2ccccc2c1` is higher in “activity change, negative = active” value: -45.3% for the first, -28.6% for the second.

First: CC=CCn1c(SCCCc2ccccc2)nc2c1c(=O)[nH]c(=O)n2C
Second: COc1cc2c(=O)n(C)c3ccccc3c2cc1OC
The “activity change, negative = active” value of the first is higher: -0.218% for the first, -13.6% for the second.

Compared with `NC(=O)c1ccc(Nc2ccc3nonc3c2[N+](=O)[O-])cc1`, `COc1cccc(OC)c1C(=O)Nc1ccc2c(c1)n(C)c(=O)n2C` is higher in “activity change, negative = active” value: 0.816% for the first, 2.54% for the second.

For `CCN(CC)c1nn2c(=O)c(C(=O)NCCc3ccccc3)cnc2s1`, the Potency was 28.2 µM (active).
`Cc1occc1C(=O)Nc1nnc(-c2ccncc2)s1` was tested, and the Potency was 31.6 µM (active).
With `CCOC(=O)COc1cc(OCC(=O)OCC)c2c(=O)cc(-c3ccccc3)oc2c1` the Potency was 28.2 µM (active).
`COc1cccc(NC(=S)N(Cc2ccc(C)cc2)Cc2ccccn2)c1` was tested, and the Potency was 28.2 µM (active).
With `O=C(O)c1ccc(CSc2nc3cccnc3n2Cc2cccc(F)c2)cc1` the Potency was 31.6 µM (active).
For `O=C(NCc1ccc(F)cc1)c1ccc(Cn2c(SCc3ccc(F)cc3)nc3cccnc32)cc1`, the Potency was 28.2 µM (active).
With `Cc1nn(CC(=O)O)c(=O)c2cc3cc(F)ccc3n12` the Potency was 28.2 µM (active).
For `COc1ccc(NC(=O)CN(C)C(=O)c2cc(-c3ccc(C)o3)nc3ccccc23)cc1`, the Potency was 25.1 µM (active).
`Cc1ccc(Nc2ccc(C(N)=O)cc2[N+](=O)[O-])cc1` was tested, and the Potency was 12.6 µM (active).
With `COc1cccc2c(O)cc(=O)n(C)c12` the Potency was 35.5 µM (active).

Reference: PubChem BioAssay AID651965 (National Center for Advancing Translational Sciences (NCATS), 2013)
